Consider 104 molecules from PubChem BioAssay AID504339 (National Center for Advancing Translational Sciences (NCATS), 2011).

Hit rate of the full screen: of about 390,000 compounds, about 17,000 (4.4%) were called active. Where a call stands in place of a potency, no number is given. About 8% were inconclusive and are not listed. Calls come from the whole dose curve; as a rule, active = well fitted inhibition curve with a large enough effect; inconclusive = small, poorly fitted or top-dose-only effect; inactive = no such curve, though single readings can be large or run the other way. The full list was thinned out, with actives kept by preference.
Potency is the fitted concentration of half-maximal effect.

In this assay the target is Lysine-specific demethylase 4A (Homo sapiens) (UniProt O75164). Kind of assay: qHTS Assay for Inhibitors of JMJD2A-Tudor Domain. Note: nearly all actives have a fitted effect of over 50% in size. The settings on record: AlphaScreen JMJD2A-Tudor / H3K4me3 peptide binding; series mostly up to 114 µM.
Sequence of Lysine-specific demethylase 4A (Homo sapiens) (O75164 whole entry, looked up, the tested form may be a part): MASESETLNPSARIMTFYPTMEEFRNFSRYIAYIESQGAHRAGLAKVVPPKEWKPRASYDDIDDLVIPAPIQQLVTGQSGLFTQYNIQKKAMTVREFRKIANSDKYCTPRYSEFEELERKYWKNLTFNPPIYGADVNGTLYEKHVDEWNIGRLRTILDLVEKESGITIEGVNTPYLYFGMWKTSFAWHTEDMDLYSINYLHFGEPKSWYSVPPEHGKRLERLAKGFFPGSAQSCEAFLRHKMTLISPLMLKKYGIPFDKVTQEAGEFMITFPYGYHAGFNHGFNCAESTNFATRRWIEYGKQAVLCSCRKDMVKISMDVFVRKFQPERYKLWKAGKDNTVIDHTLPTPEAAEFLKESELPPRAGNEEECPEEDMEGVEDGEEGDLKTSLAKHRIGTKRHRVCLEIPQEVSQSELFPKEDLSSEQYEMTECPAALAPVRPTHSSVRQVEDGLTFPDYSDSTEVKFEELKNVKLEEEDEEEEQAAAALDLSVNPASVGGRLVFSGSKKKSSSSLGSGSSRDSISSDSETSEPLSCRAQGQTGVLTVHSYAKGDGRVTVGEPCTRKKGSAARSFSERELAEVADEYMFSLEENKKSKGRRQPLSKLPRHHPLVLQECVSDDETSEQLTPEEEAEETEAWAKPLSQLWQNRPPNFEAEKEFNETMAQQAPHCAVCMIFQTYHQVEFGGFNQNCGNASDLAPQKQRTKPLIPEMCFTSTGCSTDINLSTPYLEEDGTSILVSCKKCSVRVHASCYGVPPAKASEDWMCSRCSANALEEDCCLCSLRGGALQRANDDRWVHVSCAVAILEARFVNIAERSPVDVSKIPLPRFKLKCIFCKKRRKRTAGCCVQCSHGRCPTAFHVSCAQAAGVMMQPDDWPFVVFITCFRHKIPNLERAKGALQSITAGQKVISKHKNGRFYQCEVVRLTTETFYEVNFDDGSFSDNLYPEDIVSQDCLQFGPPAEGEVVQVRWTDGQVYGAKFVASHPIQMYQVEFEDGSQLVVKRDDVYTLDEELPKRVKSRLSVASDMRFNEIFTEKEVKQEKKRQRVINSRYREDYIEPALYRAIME
For `CCOC(=O)c1ccc(N2C(=O)c3[nH]nc(-c4ccccc4)c3C2c2ccc(C(C)C)cc2)cc1` (centres undefined), the Potency entry was “inactive”.
Under `CC(C)OCC(O)CN1CCN(C(c2ccccc2)c2ccccc2)CC1` (centres undefined) stands “inactive”; under `N=c1c2c3c(sc2ncn1CCCN1CCOCC1)CCCCC3`, “inactive”; under `Cc1ccccc1Cn1nc(C)c(NC(=O)c2cc(-c3ccc(F)cc3)on2)c1C`, “inactive”.
Turning to `Cn1c2ccccc2c(=O)c2c(=O)n(Cc3ccco3)c(COc3ccccc3)nc21`, the Potency is 44.7 µM (active).
Under `CCc1nc2ccc(C(=O)N3CCN(c4cc(Cl)ccc4C)CC3)cc2nc1CC` stands “inactive”; under `COc1cc(C2/C(=C(\O)c3ccc4c(c3)CC(C)O4)C(=O)C(=O)N2Cc2ccco2)ccc1O` (centres undefined), “inactive”; under `CCOc1ccc(Nc2ncnc3scc(-c4ccc(OC)cc4)c23)cc1`, “inactive”.
For `COc1ccc(-c2cc(C(=O)N3CCN(Cc4ccc5c(c4)OCO5)CC3)on2)cc1OC`, the Potency was 20 µM (active).
Under `COc1ccc(-c2cc(-c3nc(-c4cc(OC)c(OC)c(OC)c4)no3)[nH]n2)c(OC)c1` stands “inactive”; under `CC(=O)c1ccc(NC(=O)c2nc(-c3ccc(C)cc3)n3c2CCCCC3)cc1`, “inactive”; under `CCc1nnc2c3ccccc3nc(N3CCN(c4ccc(C)cc4C)CC3)n12`, “inactive”.
As to `COC(=O)CC1=NN(c2ccccc2)C(=O)C1`, the Potency result is “inactive”.
Consider `COc1ccc2sc(N(CCCN(C)C)C(=O)c3ccc(S(=O)(=O)N(C)C4CCCCC4)cc3)nc2c1`, for which the Potency was 56.2 µM (active).
Turning to `CC(=O)Nc1c(C)nn(-c2ccccc2)c1N1CCC(C(=O)Nc2cc(Cl)ccc2C)CC1`, the Potency entry is “inactive”.
In the case of `COc1ccc(CNC(=O)CSc2n[nH]c(-c3ccc(F)cc3)n2)cc1`, the Potency result was “inactive”.
Under `COc1ccccc1Cn1c(CO)nc2ccccc21` stands “inactive”; under `CCOC(=O)C1CCCN(CC(=O)Nc2cc(C)c3c(=O)oc4ccccc4c3n2)C1` (centres undefined), “inactive”; under `CCn1cc(C(=O)NCc2ccc(C)cc2)c(=O)c2cc(S(=O)(=O)N3CCc4ccccc4C3)ccc21`, “inactive”.
Under `CCN(CC)S(=O)(=O)c1cccc(-c2n[nH]c(=S)n2/N=C/c2ccc(C(=O)OC)cc2)c1` stands 10 µM (active).
Under `CCOC(=O)N1CCN(CCC(=O)Nc2cc(OC)ccc2OC)CC1` stands “inactive”; under `C=C(C)C(=O)Nc1cccc(C2=NOC3(C2)C[C@H](C(N)=O)N(C(=O)C(c2ccccc2)c2ccccc2)C3)c1` (some centres undefined), 11.2 µM (active).
In the case of `CCC(=O)NNc1cc(=O)c2c(=O)n(C)c(=O)n(C)c2[nH]1`, the Potency result was “inactive”.
As for `CCn1c(C(C)NC(=O)c2ccc(C)cc2)n[nH]c1=S` (centres undefined), the figure is 6.31 µM (active); as for `Cc1cc(C)c(-c2n[nH]c3c2C(c2ccccc2F)N(CCO)C3=O)c(O)c1` (centres undefined), “inactive”; as for `Cc1ccc2nc(N3CCN(c4cccc(Cl)c4)CC3)c3nnnn3c2c1`, “inactive”.
As for `Cc1ccc(-c2ccnc3[nH]n(-c4ccccc4)c(=O)c23)cc1`, the Potency entry is “inactive”.
Under `COc1cc2ccccc2cc1C(=O)Nc1cccc(-c2nc3ccccc3o2)c1` stands “inactive”; under `COc1cc(O)c2c(=O)c3c(O)c(O)ccc3oc2c1OC`, 89.1 µM (active).
Consider `CCOC(=O)c1ccc2[nH]c(C)c(CN3CCN(C)CC3)c(=O)c2c1`, for which the Potency entry was “inactive”.
In the case of `COc1ccc2[nH]cc(CCN3C(=O)c4ccc(C(=O)O)cc4C3=O)c2c1`, the Potency entry is “inactive”.
As for `O=C(CN1CCSCC1)N/N=C/c1ccc(F)cc1F`, the figure is 10 µM (active).
Under `CCC(C(=O)Nc1cccc(-c2nc3cccnc3s2)c1C)c1ccccc1` (centres undefined) stands “inactive”.
In the case of `COc1ccccc1C1/C(=C(/O)c2ccc(C)cc2)C(=O)C(=O)N1Cc1ccco1` (centres undefined), the Potency result was “inactive”.
As for `Cc1c(N=Nc2ccc(N(C)C)cc2)c(=O)n(-c2ccccc2)n1C`, the entry is “inactive”.
As for `CC(C)C1N=C2c3ccccc3N=C(SCC(=O)c3ccc(O)c(O)c3)N2C1=O` (centres undefined), the figure is 3.16 µM (active).
As for `COC(=O)c1cnn(-c2ccc(C(=O)Nc3ccc(OC(F)(F)F)cc3)cc2)c1N`, the entry is “inactive”; as for `COc1cc(C(=O)NCCc2csc3nc(-c4ccccc4C)nn23)cc(OC)c1OC`, “inactive”; as for `CCc1ccccc1N(CC(=O)NCC1CCCO1)C(=O)CCC(=O)Nc1nccs1` (centres undefined), 25.1 µM (active).
In the case of `Cc1cccc(C2CC(=O)Oc3c2c(=O)n(C)c2ccccc32)c1` (centres undefined), the Potency result is “inactive”.
Under `Cc1ccccc1NC(=O)Cn1cc(C(=O)c2cccs2)c2ccccc21` stands “inactive”; under `O=C(Nn1cc(C(=O)N2CCN(c3ccccc3F)CC2)c2ccccc2c1=O)c1cnccn1`, 25.1 µM (active).
Under `Cc1cccc(OCCSc2nc3ccc(NC(=O)COc4ccccc4C)cc3s2)c1` stands “inactive”; under `CC(C)Oc1ccc(NC(=O)c2cc3ccccc3o2)cc1`, “inactive”.
As for `COc1ccc(CNc2nnnn2C)cc1`, the entry is “inactive”; as for `COc1cccc(Cn2c(SCc3ccc(C(=O)N4CCC(C)CC4)cc3)nc3ccncc32)c1`, 5.62 µM (active).
Turning to `COc1ccc(CCN2C(=O)c3oc4cc(C)cc(C)c4c(=O)c3C2c2ccccc2F)cc1OC` (centres undefined), the Potency result is “inactive”.
For `Cn1nnnc1SCCCNCc1cccc(OCc2ccc(Cl)cc2)c1`, the Potency entry is “inactive”.
Under `COc1ccc(C(F)(F)F)cc1NC(=O)c1sc2nc(-c3cccs3)ccc2c1N` stands “inactive”.
As for `O=C(Nc1ccc(F)cc1F)c1ccc2c(=O)n3c(nc2c1)CCCCC3`, the entry is “inactive”.
As for `CCOc1ccc(C(=O)c2cn(Cc3ccc(F)cc3)c3ccc(F)cc3c2=O)cc1`, the Potency result was “inactive”.
Under `CCn1cc(C(=O)OCC(=O)Nc2cc(C)cc(C)c2)c(=O)c2ccc(C)nc21` stands “inactive”; under `O=C(NCCN1C(=O)C2C3C=CC(C3)C2C1=O)Nc1ccccn1` (centres undefined), “inactive”.
Under `COc1ccc(CC(=O)Nc2ccc(-c3nc4ccccc4s3)c(C)c2)cc1` stands “inactive”; under `Cc1ccc(C2=C/C(=C\c3cccnc3)C(=O)O2)cc1`, “inactive”.
As for `CC(=O)Nc1nc(N(C)C)nc(N(C)C)n1`, the entry is “inactive”; as for `Cc1ccc(Nc2c(-c3ccc(C)s3)nc3ccccn23)cc1`, “inactive”.
Consider `CCc1ccc(NC(=O)CN2CCSc3ccc(S(=O)(=O)N4CCCC4)cc32)cc1`, for which the Potency result is “inactive”.
As for `Cc1ccccc1-c1nc2scc(CCNC(=O)C(=O)Nc3ccc(F)cc3F)n2n1`, the entry is “inactive”; as for `Cc1noc2ncnc(NCc3ccccc3Cl)c12`, “inactive”; as for `Cc1ccc(-c2nn3c(=O)cc(CN4CCN(C(=O)Nc5cccc(C(F)(F)F)c5)CC4)nc3s2)cc1`, “inactive”.
For `Cc1c(NC(=O)C(C)(C)C)cccc1-c1nc2ccccc2s1`, the Potency entry is “inactive”.
As for `Cc1cc(N=Nc2ccc3ccccc3c2)ccc1O`, the figure is 44.7 µM (active).
As to `COc1ccc(C)cc1-n1nnnc1SCc1nc2ccccc2c(=O)[nH]1`, the Potency entry is “inactive”.
For the molecule `O=c1cc(COc2cccc(C(F)(F)F)c2)nc2sc3c(n12)CCCC3`, the Potency entry is “inactive”.
Under `CCOC(=O)c1c(NC(=O)c2ccc(S(=O)(=O)N3CCCC(C)C3)cc2)sc2c1CCN(C(C)C)C2` (centres undefined) stands “inactive”.
`Cc1ccccc1NC(=O)CN1C(=O)C(C)(C)c2ccccc21`: the Potency entry is “inactive”.
Under `Cc1ccc(CNCc2ccc3c(c2)OCO3)c(C)c1` stands 39.8 µM (active).
Under `CC(=O)N=c1ncn(CC(COC(C)=O)OC(C)=O)c2nc[nH]c12` (centres undefined) stands “inactive”; under `O=C(COc1ccccc1F)Nc1ccc(C(=O)OCc2cc(=O)n3nc(C4CC4)sc3n2)cc1`, “inactive”; under `Cc1c(NS(=O)(=O)c2ccc(Cl)cc2)c(=O)n(-c2ccccc2)n1C`, “inactive”.
Under `Cc1nn(C(=O)c2c(F)cccc2F)c(C)c1S(=O)(=O)N1CCOCC1` stands “inactive”; under `COC(=O)C(C)C1Sc2ccccc2NC1=O` (centres undefined), “inactive”; under `Cc1ccc(N(CC(=O)NCC(C)c2ccccc2)S(=O)(=O)N(C)C)cc1` (centres undefined), “inactive”.
Take `CC(=O)Nc1ccc(NC(=O)c2cc3sccc3n2Cc2ccc(F)cc2)cc1`: the Potency result is “inactive”.
Consider `CCc1ccc(CNC(=O)C2CCN(c3nn4cc(-c5ccc(F)cc5)nc4s3)CC2)cc1`, for which the Potency result was “inactive”.
As for `COc1ccc(Cc2nnc(N/N=C/c3ccccc3O)[nH]c2=O)cc1OC`, the figure is 28.2 µM (active).
Under `COC(=O)c1ccc(NCc2cc(O)ccc2O)cc1` stands 5.62 µM (active).
Under `O=C(CCCn1c(=O)c2cccn2c2cccnc21)NCc1ccc(F)cc1` stands “inactive”.
With `COc1ccc(C)cc1N(C)C(=O)c1c(C)oc2ncnc(N3CCOCC3)c12`, the Potency result is “inactive”.
Under `Cc1nn(C(C)C(=O)NCCc2ccccc2)c(=O)c2c1sc1ccccc12` (centres undefined) stands “inactive”; under `CCOc1ccccc1C(=O)Nc1ccc(S(=O)(=O)N2CCCCC2c2cccnc2)cc1` (centres undefined), “inactive”.
As for `COc1ccccc1-n1c(=S)[nH]c2c(sc(=S)n2-c2ccc(C)cc2C)c1=O`, the figure is 50.1 µM (active); as for `Cc1cc(S(=O)(=O)NCc2ccccn2)c(Cl)cc1Cl`, “inactive”.
As for `O=C(CSc1nnc(-c2ccccc2F)o1)Nc1cccc(C(F)(F)F)c1`, the entry is “inactive”; as for `CCOC(=O)c1c(NC(=O)c2cc(CC)on2)sc(C(C)=O)c1C`, “inactive”.
`COc1ccccc1CNCc1cccs1`: the Potency entry is “inactive”.
Take `Cc1c(CNC(C)c2ccccc2)c(C(=O)O)c(C)n1Cc1c(F)cccc1Cl` (centres undefined): the Potency entry is “inactive”.
Take `COc1ccc(Cl)cc1NC(=O)CCS(=O)(=O)c1ccc(Br)cc1`: the Potency is 22.4 µM (active).
`CCOc1ccc(NC(=O)CCC(=O)N2CC(C)Oc3ccc(C)cc32)cc1` (centres undefined): the Potency result is “inactive”.
In the case of `CCCCN(C)S(=O)(=O)c1ccc(C(=O)Nc2sc3c(c2C(N)=O)CC(C)(C)NC3(C)C)cc1`, the Potency result was “inactive”.
Under `CSc1nc(C)cc(SC(C(C)=O)C(=O)Nc2ccccc2)n1` (centres undefined) stands 56.2 µM (active); under `CC[C@H](C)[C@@H](C(=O)N1CCNCC1)n1cc([C@@H](N)Cc2ccc(O)cc2)nn1`, “inactive”.
Under `CN=C1S/C(=C\c2c(OC)cc(OC)cc2OC)C(=O)N1C` stands “inactive”; under `CN(C(=O)CN1C(=O)/C(=C/c2ccc(Cl)cc2)SC1=S)C1CCS(=O)(=O)C1` (centres undefined), “inactive”; under `Cc1ccccc1CSCCNC(=O)C1CCN(S(=O)(=O)Cc2ccccc2)CC1`, “inactive”.
Under `COc1ccc(-c2nc3scc(CCNS(=O)(=O)c4cc(F)ccc4OC)n3n2)cc1OC` stands “inactive”.
For the molecule `COc1ccc(OC)c(-n2nnc(-c3nc(-c4cc(OC)c(OC)c(OC)c4)no3)c2C)c1`, the Potency entry is “inactive”.
Consider `CCCCCCSc1ccc([C@@H]2[C@H]3C(=O)N(CC)C(=O)[C@H]3[C@]3(C(=O)OC)CCCCN23)cc1`, for which the Potency result was “inactive”.
Under `CNCC(O)CN1CCN(c2ccccc2OC)CC1` (centres undefined) stands “inactive”; under `Cc1cnc(NC(=O)Cn2cnc3c2c(=O)n(C)c(=O)n3C)s1`, “inactive”.
As for `CCN(c1ccc(NC(=O)COC(=O)CCc2nc3ccccc3n2-c2ccccc2)cc1)C(C)C`, the figure is 11.2 µM (active); as for `CCC1CCCCN1C(=S)Nc1ccc(C(C)=O)cc1` (centres undefined), “inactive”.
Under `O=C(CCC(=O)NNc1nc2ccccc2c2nc(-c3ccccc3)nn12)NCCCN1CCCC1=O` stands “inactive”.
